Screen size: about 94,000 compounds; about 6,200 (6.6%) were called active. Entries that show only a call come without a potency. Another 31% or so got no clear call; they are omitted. Calls come from the whole dose curve; as a rule, active = well fitted inhibition curve with a large enough effect; inconclusive = small, poorly fitted or top-dose-only effect; inactive = flat fitted curve, though single readings scatter. For the sample, actives were picked, then their nearest neighbours and some compounds at random.
Potency is the fitted concentration of half-maximal effect.

This assay can be described thus: Cytotoxic Profiling in HEK 293 Cell Line of Diverse Libraries Using Quantitative High-Throughput Screening. Note: nearly all actives have a fitted effect of over 60% in size. Conditions: HEK 293 viability, ATP luminescence (CellTiter-Glo), 48-72 h; series mostly up to 115 µM. In short, it runs like this:
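Viability of HEK 293 cells, plated at 250 cells/well, was judged by cellular ATP after compound treatment for 48 or 72 hr. Luminescence was imaged 10 min after CellTiter-Glo addition at room temperature.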
Background: ATP-based viability assays read luminescence as a measure of living cells.
For `Cn1nc(C2CCCN2C(=O)NC2CCCCC2)n(Cc2ccccc2)c1=O` (stereo not drawn), the Potency entry was “inactive”.

With `O=C(C[C@@H]1CCNC[C@@H]1Cc1cc(-c2ccc(F)cc2)on1)NCCN1CCOCC1`, the Potency entry is “inactive”.

For `CC(C)CC(=O)N1CCN(c2nnc3ccccn23)CC1`, the Potency entry was “inactive”.

As for `COCCNC(=O)C1CCCN(Cc2cccc(-c3cccs3)c2)C1` (stereo not drawn), the Potency result was “inactive”.

`COc1ccccc1-c1cc(C(=O)NC2CCCCC2)c2cnn(C)c2n1`: the Potency result was “inactive”.

Regarding `Cc1cnc(C(=O)NC2CC(c3nnc(CO)n3C3CC3)C2)[nH]1` (stereo not drawn), the Potency result was “inactive”.

`O=C1c2cnc(-c3ccc(O)c(F)c3)nc2OCCN1Cc1ccccc1`: the Potency result is “inactive”.

With `Fc1ccc(Cc2nc3nccc(-c4cc5ccccc5o4)n3n2)cc1`, the Potency result is “inactive”.

Consider `COc1cccc(NC(=O)NC[C@H]2O[C@@H](CO)[C@@H](O)[C@H]2N(C)CCN(C)C)c1`, for which the Potency result is “inactive”.

As for `O=C(NCC1CCCO1)c1csc(N2CCN(c3ccccc3F)CC2)n1` (stereo not drawn), the Potency was 89.1 µM (active).

With `Cc1noc(C)c1[S+](=O)([O-])N(C)Cc1cccn1C`, the Potency result was “inactive”.

Regarding `COc1ccc(C(=O)N2CCOC3(CCN(C(=O)CN)CC3)C2)cc1`, the Potency result was “inactive”.

In the case of `CN1C[C@@H](NC(=O)c2cnccn2)C[C@H]1c1nc(-c2ccc3c(c2)OCO3)no1`, the Potency result is “inactive”.

Take `COCCOCC(=O)N1CCCC(c2nc(-c3cccnc3)no2)CCNC(=O)CC1` (stereo not drawn): the Potency result was “inactive”.

In the case of `Cc1cccc(N2Cc3c(NCCCOC(C)C)ncnc3N(C)CC2=O)c1`, the Potency result is “inactive”.

Regarding `O=C1CC(c2ccccc2)N(Cc2ccncc2)CCCN(C(=O)COc2ccccc2)CCN1` (stereo not drawn), the Potency entry was “inactive”.

On to `Cc1cc(C)n(C2CN(c3cc(C4CC(O)C4)nc(C)n3)C2)n1` (stereo not drawn), for which the Potency entry is “inactive”.

As for `CC(c1cccs1)N(C)[S+](=O)([O-])c1cccc(C(F)(F)F)c1` (stereo not drawn), the Potency result is “inactive”.

In the case of `O=C(O)c1ccc2c(c1)CC(=O)N2Cc1cccc(F)c1`, the Potency result is “inactive”.

As to `CC1Oc2ccc(NC(=O)c3ccc([N+](=O)[O-])cc3)cc2CN(Cc2ccccc2)C1=O` (stereo not drawn), the Potency was 31.6 µM (active).

As for `COc1ccc(OC)c(S(=O)(=O)N2CCC(CC(=O)NCc3ccccc3)C2)c1` (stereo not drawn), the Potency result is “inactive”.

In the case of `CNC(=O)c1cc(C)nc2onc(C3CCN(C(=O)c4ccc(C(F)(F)F)cc4)C3)c12` (stereo not drawn), the Potency entry was “inactive”.

As to `CCC(C)NC(=O)N1CCC(CCOC)(NS(C)(=O)=O)CC1` (stereo not drawn), the Potency entry was “inactive”.

Take `CC(C)CN1C(=O)COC[C@@H]1[C@H](O)c1ccc(NC(=O)Cc2ccccc2)cc1`: the Potency result was “inactive”.

As for `CN1C[C@@H](NC(=O)CC(C)(C)C)C[C@H]1c1nc(Cc2ccccc2)no1`, the Potency result was “inactive”.

For the compound `CCCCc1cc(C[C@H]2CNCC[C@H]2CC(=O)N(CC)CC)no1`, the Potency result was “inactive”.

`Cc1ccc(C)c(NC(=O)Cn2nc3n(c2=O)CCCCC3)c1`: the Potency result was “inactive”.

Take `COCC1CN(C2CCC2)CC12CCN(C(=O)CCc1ccccc1)CC2` (stereo not drawn): the Potency is 31.6 µM (active).

`O=c1[nH]c(-c2ccncc2)nc2c1CCN(S(=O)(=O)N1CCCC1)C2`: the Potency entry is “inactive”.

On to `O=C1Nc2ccc(-c3ccsc3)cc2C(=O)N2CC[C@H](NS(=O)(=O)c3cccs3)[C@@H]12`, for which the Potency entry was “inactive”.

For `Cn1nc(-c2nncn2CC2CC2)c2c1CCN(C(=O)CC1CCCC1)C2`, the Potency result is “inactive”.

Regarding `Cc1ccc2[nH]c(CCCn3cc(-c4nccn4C)nn3)nc2c1C`, the Potency result is “inactive”.

Consider `CCNC(=O)[C@@H]1C[C@H](n2cc(CN(C)C(=O)OC)nn2)CN1`, for which the Potency entry was “inactive”.

As to `COCc1cc(CN2C[C@H](NC(=O)CO)[C@@H](C3CC3)C2)ccc1OC`, the Potency result is “inactive”.

Regarding `Cc1ccc(Nc2ccnc(N3CCCC3C(=O)N3CCC(Cc4ccccc4)CC3)n2)cc1` (stereo not drawn), the Potency is 14.1 µM (active).

Regarding `O=C(Nc1cnc(-c2cccc(Cl)c2)nc1)c1ccc(F)cc1`, the Potency was 44.7 µM (active).

As to `O=C([C@@H]1C[C@H](F)CN1S(=O)(=O)c1ccc(Cl)cc1)N1CCCCC1`, the Potency entry is “inactive”.

Consider `CN1C[C@@H](NC(=O)COc2ccccc2)C[C@H]1c1nc(-c2ccc3c(c2)OCO3)no1`, for which the Potency is 100 µM (active).

`CCOc1nccnc1NC1CCN(C(=O)c2cccnc2)CC1`: the Potency result was “inactive”.

For the compound `CN(C)C(=O)c1nc(-c2cccnc2)c2ccccn12`, the Potency entry was “inactive”.

With `COc1cccc(C(=O)N2CCC(Cc3nc(-c4cnccn4)no3)CC2)c1`, the Potency entry was “inactive”.

Turning to `Nc1nc(C2CC(NC(=O)CCc3nc4ccc(F)cc4[nH]3)C2)cc(=O)[nH]1` (stereo not drawn), the Potency entry was “inactive”.

As for `COc1ccc(-c2ccc3ncn(Cc4ccccc4)c(=O)c3n2)cc1OC`, the Potency result was “inactive”.

For `COCCOCC(=O)N1CCC2(CC1)c1[nH]c3ccc(OC)cc3c1CCN2C`, the Potency entry was “inactive”.

As to `C#CCNC(=O)CC[C@H]1CNC(=O)[C@@H]2[C@@H](CCN2Cc2ccc(N(C)C)cc2)N1C`, the Potency result is “inactive”.

Consider `COc1ccccc1Nc1cnc2ccc(-c3ccc(OC)c(OC)c3)nn12`, for which the Potency was 11.2 µM (active).

Take `Cc1nnc2ccc(N3CCC(NC(=O)c4ccccc4Cl)C3)nn12` (stereo not drawn): the Potency entry is “inactive”.

With `O=C1CCCCC(CNC(=O)c2ccncc2)N1` (stereo not drawn), the Potency result is “inactive”.

Consider `C=CCNC(=O)N[C@H]1CO[C@H]2[C@@H]1OC[C@H]2OC(=O)Nc1cccc(C(C)=O)c1`, for which the Potency entry was “inactive”.

Take `CN1C[C@@H](NC(=O)c2ccc(C(C)(C)C)cc2)C[C@H]1c1nc(-c2ccc3ccccc3c2)no1`: the Potency is 22.4 µM (active).

For `CCN(CC)c1ncccc1CNC(=O)Nc1ccc2c(c1)OCO2`, the Potency entry is “inactive”.

As for `COC(=O)[C@H](Cc1ccc(OC)cc1)NC(=O)[C@H]1CN(C(=O)c2cccnc2)CCN1C(=O)NC1CCCCC1`, the Potency result was “inactive”.

In the case of `CC(=O)N1CCC(NC[C@@H]2C=C(C)[C@H](Cc3nc4ccccc4n3C)C[C@H]2C(C)C)CC1`, the Potency result was “inactive”.

In the case of `Cc1nc(-c2ccccc2OC2CN(S(=O)(=O)c3cn(C)cn3)C2)no1`, the Potency entry was “inactive”.

In the case of `CCNC(=O)O[C@@H]1CO[C@H]2[C@@H]1OC[C@@H]2NC(=S)Nc1cccc2ccccc12`, the Potency is 70.8 µM (active).

Turning to `CCN(CC)C(=O)C(NC(=O)c1ccc(OC)cc1)C1CCN(C(=O)c2ccc(F)cc2)CC1` (stereo not drawn), the Potency entry is “inactive”.

`O=C(Nc1ccccc1)N1CCN2C(=O)N(Cc3ccc(F)cc3)C[C@H]2C1`: the Potency entry is “inactive”.

As to `CCN(CC)CC(=O)N1CCC(Oc2ccccc2C)(C(=O)O)CC1`, the Potency result was “inactive”.

As to `COc1cccc(-c2ccc(CN3CCCC3C(=O)NC3CCCCC3)cc2)c1` (stereo not drawn), the Potency was 44.7 µM (active).

On to `COc1ccc(OC)c(CNC(=O)CC2C(=O)NCCN2CC=C(C)C)c1` (stereo not drawn), for which the Potency entry was “inactive”.

Turning to `CC1CCN(C(=O)CCNc2c(-c3ccc(F)cc3)nc3cnccn23)CC1`, the Potency result was “inactive”.

For the compound `CNC(=O)c1cc(C)nc2onc(C3CCCN(C(=O)c4ccccn4)C3)c12` (stereo not drawn), the Potency entry was “inactive”.

As to `COc1ccc(-n2nc(C)c([C@@H]3C=C[C@@H](NC(=O)Nc4ccccc4)C3)c2C)cc1`, the Potency is 50.1 µM (active).

With `O=C(NC1CCCCC1)[C@@H]1C[C@@H](O)CN1C1CCN(C(=O)c2ccncc2)CC1`, the Potency entry was “inactive”.

Take `CCCNC(=O)N(C1CCOCC1)C1CCN(C(=O)c2ccc(F)c(F)c2)CC1`: the Potency entry was “inactive”.

In the case of `Cc1ccc(C(=O)N2CCC(CCC(=O)N3CCc4ccccc4C3)CC2)cc1`, the Potency was 44.7 µM (active).

Consider `Cn1cnc(S(=O)(=O)N[C@@H]2CCOC[C@H]2Oc2ccc(C(N)=O)cc2)c1`, for which the Potency entry was “inactive”.

Regarding `COc1ccc(C(=O)N2CCCC(n3cc(-c4nc(C5CC5)no4)nn3)C2)cc1` (stereo not drawn), the Potency entry was “inactive”.

The values are drawn from PubChem BioAssay AID1345083 (National Center for Advancing Translational Sciences (NCATS), 2018).
